# Data reported in PubChem BioAssay.
# “And” between values parts separate entries of the source, which are not always exact repeats. Equal entries are not always repeated. For some of these results: Potency and affinity values are given separately. Where a structure was tested more than once in an assay, its records may differ in their call. The source made the active and inactive calls.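 The calls were made as follows, unless noted: active = thallium flux through the channel raised or lowered by more than 3 SD from vehicle-only wells, actives on both sides; inactive = the rest.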
# How the values were obtained:
# [1] = compounds altering viability of human ES cells (AID 493140; call rule not given here;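 also: cells exposed to compounds for four days before counting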); conditions: human embryonic stem cell survival screen; stronger effect = higher value
# [2] = signal quenchers or enhancers, Cy5 substrate/SSB – biochemical, NIH Clinical Collection, E. coli SSB, artefact control for HCV NS3 helicase inhibitor project (AID 743268; call rule not given here); conditions: Cy5-oligo bound E. coli SSB, fluorescence interference
# [3] = modulation of C. elegans fzo-1 (AID 1259413; call rule not given here;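 also: fzo-1 mutant C. elegans worms in liquid wells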); conditions: C. elegans fzo-1 modulator screen, mean read-out; stronger effect = higher value
# [4] = drug combination growth inhibition, ovarian cancer – cell-based, oncology-focused library, rucaparib conditional, profiling panel (AID 1508598;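 active = normalized viability below 100% at a tested concentration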); conditions: patient-derived ovarian cancer cells, CellTiter-Glo viability, 144 h, stronger effect = lower value
# [5] = galactose survival enhancers in mitochondrial complex I cybrids – cell-based, galactose medium, ATP luminescence, primary screen (AID 1645843;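 active = z-score of at least 1.8 in each of two replicates, scored against plate mean and spread of sample wells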;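 also: positive z means more ATP and so rescue of galactose-driven cybrid death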); conditions: complex I mutant cybrid cells, 72 h, stronger effect = higher value
# R275C = experiment: BK channel mutant inhibitors and activators – cell-based, U2OS BacMam, thallium flux, beta subunits, selectivity assay, profiling panel (AID 1259406); conditions: U2OS BacMam BK variants, at 30 µM;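 also: initial slope of Thallos dye fluorescence rise after thallium is added; log ratio against the mean of 0.3% DMSO vehicle wells on the same plate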
# R275C/beta1 = experiment: as above; conditions: U2OS BacMam BK variants, at 30 µM
# R275C/beta2Delta = experiment: as above; conditions: U2OS BacMam BK variants, at 30 µM
# [6] = blockers of polyQ-driven CASP3 activation – cell-based (AID 1583); conditions: polyglutamine-induced caspase-3 activation, cell assay; stronger effect = higher value;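 tested at 10 µM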
# [7] = yeast 75Q aggregation reduction – 75Q-TubU reporter (AID 1593); conditions: Yeast 75Q polyglutamine aggregation reporter
# [8] = restoration of touch response, mutant HTT neurons – whole organism, C. elegans mechanosensory neurons, N-terminal huntingtin (AID 1599); conditions: C. elegans polyQ-huntingtin mechanosensory neurons, stronger effect = higher value
# [9] = blockers of cytochrome c efflux from mitochondria – biochemical, purified mitochondria (AID 1603); conditions: stronger effect = lower value;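 also: mouse liver mitochondria challenged with calcium chloride; signal normalized to the plate average as 100%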
# [10] = polyglutamine aggregate formation blockers (AID 1604); conditions: polyglutamine-induced protein aggregation inhibition assay; stronger effect = higher value; tested at 2.5 µM
# [11] = glutamate transport activators, MN-1 cells, MN-1 cell line (AID 1612); conditions: MN-1 motor neuron cells, stronger effect = higher value;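 also: tested at 1 µM final; 0% = mean of DMSO vehicle wells on each plate; positive means more glutamate uptake than control and negative means less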
# [12] = 75Q-TubH aggregate inhibition, S. cerevisiae, yeast (AID 1616); conditions: S. cerevisiae 75Q-TubH polyglutamine aggregation suppression; stronger effect = higher value
# F380Y/beta1 = experiment: BK channel mutant inhibitors and activators – cell-based, U2OS BacMam, thallium flux, beta subunits, selectivity assay, profiling panel (AID 1259406); conditions: U2OS BacMam BK variants, at 30 µM;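 also: initial slope of Thallos dye fluorescence rise after thallium is added; log ratio against the mean of 0.3% DMSO vehicle wells on the same plate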
# F380Y/beta4 = experiment: as above; conditions: U2OS BacMam BK variants, at 30 µM
# R275C/beta4 = experiment: as above; conditions: U2OS BacMam BK variants, at 30 µM
# R275C/Slo1WT/beta2 = experiment: as above; conditions: U2OS BacMam BK variants, at 30 µM
# [13] = P. berghei load reduction in hepatocytes – cell-based, HepG2, luciferase luminescence, HepG2 viability, primary screen (AID 624349; in the data active = parasite load remaining mostly below about 12%, no sharp cut-off; inactive = mostly above about 10%;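 also: 100% = mean of DMSO negative control wells on the same plate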); conditions: P. berghei liver stage in HepG2, luciferase luminescence, concentration not given here; parasite load remaining: stronger effect = lower value; viability: measured here: HepG2 viability without parasites
smiles,measurement,setting,value
CCN(CC)C(=S)SSC(=S)N(CC)CC,survival,[1],16.9 (inactive)
same,fluorescence ratio,[2],0.98 (inactive)
same,mean signal,[3],249 (inactive)
same,viability,"[4]; at 0.000305 µM, OCI-C5x cells, with rucaparib 10 µM, 100% = cells with rucaparib alone",117% (inactive)
same,viability,"[4]; at 0.000305 µM, OCI-C5x cells, without rucaparib",126% (inactive)
same,viability,"[4]; at 0.000305 µM, OCI-P5x cells, with rucaparib 20 µM, 100% = cells with rucaparib alone",78.8% (active)
same,viability,"[4]; at 0.000305 µM, OCI-P5x cells, without rucaparib",89.7% (active)
same,viability,"[4]; at 0.00122 µM, OCI-C5x cells, with rucaparib 10 µM, 100% = cells with rucaparib alone",122% (inactive)
same,viability,"[4]; at 0.00122 µM, OCI-C5x cells, without rucaparib",146% (inactive)
same,viability,"[4]; at 0.00122 µM, OCI-P5x cells, with rucaparib 20 µM, 100% = cells with rucaparib alone",76.6% (active)
same,viability,"[4]; at 0.00122 µM, OCI-P5x cells, without rucaparib",90.8% (active)
same,viability,"[4]; at 0.00488 µM, OCI-C5x cells, with rucaparib 10 µM, 100% = cells with rucaparib alone",117% (inactive)
same,viability,"[4]; at 0.00488 µM, OCI-C5x cells, without rucaparib",130% (inactive)
same,viability,"[4]; at 0.00488 µM, OCI-P5x cells, with rucaparib 20 µM, 100% = cells with rucaparib alone",75.9% (active)
same,viability,"[4]; at 0.00488 µM, OCI-P5x cells, without rucaparib",86.5% (active)
same,viability,"[4]; at 0.0195 µM, OCI-C5x cells, with rucaparib 10 µM, 100% = cells with rucaparib alone",128% (inactive)
same,viability,"[4]; at 0.0195 µM, OCI-C5x cells, without rucaparib",126% (inactive)
same,viability,"[4]; at 0.0195 µM, OCI-P5x cells, with rucaparib 20 µM, 100% = cells with rucaparib alone",74.6% (active)
same,viability,"[4]; at 0.0195 µM, OCI-P5x cells, without rucaparib",78.5% (active)
same,viability,"[4]; at 0.0781 µM, OCI-C5x cells, with rucaparib 10 µM, 100% = cells with rucaparib alone",120% (inactive)
same,viability,"[4]; at 0.0781 µM, OCI-C5x cells, without rucaparib",120% (inactive)
same,viability,"[4]; at 0.0781 µM, OCI-P5x cells, with rucaparib 20 µM, 100% = cells with rucaparib alone",104% (inactive)
same,viability,"[4]; at 0.0781 µM, OCI-P5x cells, without rucaparib",131% (inactive)
same,viability,"[4]; at 0.313 µM, OCI-C5x cells, with rucaparib 10 µM, 100% = cells with rucaparib alone",135% (inactive)
same,viability,"[4]; at 0.313 µM, OCI-C5x cells, without rucaparib",136% (inactive)
same,viability,"[4]; at 0.313 µM, OCI-P5x cells, with rucaparib 20 µM, 100% = cells with rucaparib alone",102% (inactive)
same,viability,"[4]; at 0.313 µM, OCI-P5x cells, without rucaparib",129% (inactive)
same,viability,"[4]; at 1.25 µM, OCI-C5x cells, with rucaparib 10 µM, 100% = cells with rucaparib alone",121% (inactive)
same,viability,"[4]; at 1.25 µM, OCI-C5x cells, without rucaparib",135% (inactive)
same,viability,"[4]; at 1.25 µM, OCI-P5x cells, with rucaparib 20 µM, 100% = cells with rucaparib alone",103% (inactive)
same,viability,"[4]; at 1.25 µM, OCI-P5x cells, without rucaparib",116% (inactive)
same,viability,"[4]; at 5 µM, OCI-C5x cells, with rucaparib 10 µM, 100% = cells with rucaparib alone",113% (inactive)
same,viability,"[4]; at 5 µM, OCI-C5x cells, without rucaparib",129% (inactive)
same,viability,"[4]; at 5 µM, OCI-P5x cells, with rucaparib 20 µM, 100% = cells with rucaparib alone",110% (inactive)
same,viability,"[4]; at 5 µM, OCI-P5x cells, without rucaparib",120% (inactive)
same,z-score,[5],-1.35 (inactive) and -1.44 (inactive) and -2.44 (inactive)
same,log fold change Tl+ flux,R275C,0.00507 (inactive)
same,log fold change Tl+ flux,R275C/beta1,0.145 (active)
same,log fold change Tl+ flux,R275C/beta2Delta,0.0247 (inactive)
O=C(c1ccccc1)c1ccc2n1CCC2C(=O)O (stereo not drawn),inhibition,[6],1.05%
same,score,[7],1.22
same,rescue above control,[8],-3.9
same,cytochrome c release ratio,[9],1.43
same,inhibition of aggregation,[10],60.8%
same,glutamate uptake change,[11],14.7%
same,aggregation suppression score,[12],1.2
same,survival,[1],2.17 (inactive)
same,fluorescence ratio,[2],1.01 (inactive)
same,mean signal,[3],231 (inactive)
same,z-score,[5],0.335 (inactive) and 1.09 (inactive) and 0.445 (inactive)
CNCCCC12CCC(c3ccccc31)c1ccccc12,inhibition,[6],-14.8%
same,score,[7],1.5
same,rescue above control,[8],28.8
same,cytochrome c release ratio,[9],1.86
same,inhibition of aggregation,[10],26.4%
same,glutamate uptake change,[11],22.4%
same,aggregation suppression score,[12],1.14
same,survival,[1],0.833 (inactive)
same,fluorescence ratio,[2],0.97 (inactive)
same,mean signal,[3],255 (inactive)
same,log fold change Tl+ flux,R275C,0.0254 (inactive)
same,log fold change Tl+ flux,R275C/beta1,0.285 (active)
same,log fold change Tl+ flux,R275C/beta2Delta,0.217 (active)
NC(N)=NC(=O)c1nc(Cl)c(N)nc1N,inhibition,[6],17.4%
same,score,[7],0.64
same,rescue above control,[8],-10.9
same,cytochrome c release ratio,[9],1.1
same,inhibition of aggregation,[10],27.6%
same,glutamate uptake change,[11],-1.52%
same,aggregation suppression score,[12],1.02
same,survival,[1],8.17 (inactive)
same,fluorescence ratio,[2],0.95 (inactive)
same,mean signal,[3],212 (inactive)
same,log fold change Tl+ flux,R275C,-0.0162 (inactive)
same,log fold change Tl+ flux,R275C/beta1,0.0417 (inactive)
same,log fold change Tl+ flux,R275C/beta2Delta,-0.00743 (inactive)
C[C@]12C=CC(=O)C=C1CC[C@@H]1[C@@H]2[C@@H](O)C[C@@]2(C)[C@H]1CC[C@]2(O)C(=O)CO,survival,[1],15.8 (inactive)
same,fluorescence ratio,[2],1.02 (inactive)
same,z-score,[5],-0.29 (inactive) and 0.46 (inactive)
same,log fold change Tl+ flux,F380Y/beta1,0.00512 (inactive)
same,log fold change Tl+ flux,F380Y/beta4,0.023 (inactive)
same,log fold change Tl+ flux,R275C,0.0128 (inactive)
same,log fold change Tl+ flux,R275C/beta1,0.0311 (inactive)
same,log fold change Tl+ flux,R275C/beta2Delta,0.0197 (inactive)
same,log fold change Tl+ flux,R275C/beta4,-0.0125 (inactive)
same,log fold change Tl+ flux,R275C/Slo1WT/beta2,-0.0471 (inactive)
CN(C)CCN(Cc1ccccc1)c1ccccn1,inhibition,[6],16.8%
same,score,[7],1.31
same,rescue above control,[8],2.67
same,cytochrome c release ratio,[9],1.13
same,inhibition of aggregation,[10],79.6%
same,glutamate uptake change,[11],-25.1%
same,aggregation suppression score,[12],1.09
same,parasite load remaining,[13],50.9% (inactive) and 109% (inactive)
same,viability,[13],82.5% and 67.3%
same,fluorescence ratio,[2],1.01 (inactive)
same,mean signal,[3],272 (inactive)
same,z-score,[5],0.73 (inactive)
same,log fold change Tl+ flux,R275C,0.027 (inactive)
same,log fold change Tl+ flux,R275C/beta1,0.0111 (inactive)
same,log fold change Tl+ flux,R275C/beta2Delta,-0.0395 (inactive)
COc1ccc2c(c1)c(CC(=O)O)c(C)n2C(=O)c1ccc(Cl)cc1,inhibition,[6],24.4%
same,score,[7],-1.46
same,rescue above control,[8],-5.76
same,cytochrome c release ratio,[9],0.82
same,inhibition of aggregation,[10],-6.06%
same,glutamate uptake change,[11],7.33%
same,aggregation suppression score,[12],0.0101
same,survival,[1],13.2 (inactive)
same,fluorescence ratio,[2],1.02 (inactive)
same,mean signal,[3],244 (inactive)
same,log fold change Tl+ flux,R275C,0.074 (inactive)
same,log fold change Tl+ flux,R275C/beta1,0.196 (active)
same,log fold change Tl+ flux,R275C/beta2Delta,0.128 (active)
C=CCCCCCCCCC(=O)O,parasite load remaining,[13],49.2% (inactive)
same,viability,[13],96.2%
OCCN(CCO)c1nc(N2CCCCC2)c2nc(N(CCO)CCO)nc(N3CCCCC3)c2n1,inhibition,[6],-102%
same,score,[7],1.27
same,rescue above control,[8],18.2
same,cytochrome c release ratio,[9],1.1
same,inhibition of aggregation,[10],79.2%
same,glutamate uptake change,[11],32%
same,aggregation suppression score,[12],1.33
same,survival,[1],34.4 (inactive)
same,fluorescence ratio,[2],0.96 (inactive)
same,mean signal,[3],298 (inactive)
CC1(C)O[C@@H]2C[C@H]3[C@@H]4CCC5=CC(=O)C=C[C@]5(C)[C@@]4(F)[C@@H](O)C[C@]3(C)[C@]2(C(=O)CO)O1,parasite load remaining,[13],89.9% (inactive)
same,viability,[13],87.8%
same,fluorescence ratio,[2],0.99 (inactive)
same,z-score,[5],0.21 (inactive)
same,log fold change Tl+ flux,F380Y/beta1,0.0642 (inactive)
same,log fold change Tl+ flux,F380Y/beta4,0.0499 (inactive)
same,log fold change Tl+ flux,R275C,-0.0106 (inactive)
same,log fold change Tl+ flux,R275C/beta1,0.0867 (inactive)
same,log fold change Tl+ flux,R275C/beta2Delta,0.0611 (inactive)
same,log fold change Tl+ flux,R275C/beta4,-0.0125 (inactive)
same,log fold change Tl+ flux,R275C/Slo1WT/beta2,-0.102 (inactive)
CC(=O)OCC(=O)[C@@]1(O)CC[C@H]2[C@@H]3CCC4=CC(=O)CC[C@]4(C)[C@H]3C(=O)C[C@@]21C,parasite load remaining,[13],71.9% (inactive)
same,viability,[13],95.8%
same,fluorescence ratio,[2],1.07 (inactive)
same,z-score,[5],0.82 (inactive) and 2.46 (active)
same,log fold change Tl+ flux,F380Y/beta1,0.0066 (inactive)
same,log fold change Tl+ flux,F380Y/beta4,-0.0455 (inactive)
same,log fold change Tl+ flux,R275C,0.0275 (inactive)
same,log fold change Tl+ flux,R275C/beta1,-0.0466 (inactive)
same,log fold change Tl+ flux,R275C/beta2Delta,-0.00407 (inactive)
same,log fold change Tl+ flux,R275C/beta4,-0.00976 (inactive)
same,log fold change Tl+ flux,R275C/Slo1WT/beta2,0.0162 (inactive)
